According to paper PMC5540273 (PLoS ONE, 2017):
pKd: −log10 of the molar value.

Legend:
[1] = test system: JAK2(JH1domain-catalytic)
JNK2 = test system: T1, JNK2
T1 construct: gene MAPK9

JNK3 = test system: T2, JNK3
T2 construct: gene MAPK10

[2] = test system: JAK3(JH1domain-catalytic)
LOK = test system: T3, LOK
T3 construct: gene STK10
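Note: kd values determined as follow-up on hits from a single-replicate KINOMEscan panel screen.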

**Q.** `COc1ccc(Nc2nccc(N3CCC(NC(=O)C(C)c4ccc(Cl)cc4)CC3)n2)cc1` (stereo not shown) [GSK1379812] was tested. Which pKd (LATS2) did it give?
**A.** < 5.00

**Q.** `Nc1cccc(-c2ccc3c(N)n[nH]c3c2)n1` [GSK2192730] was tested. Which pKd [1] did it give?
**A.** < 5.00

**Q.** With `COc1ccc(Nc2nccc(N3CCC(NC(=O)c4cc5ccccc5s4)C3)n2)cc1` (stereo not shown) [GSK1379738] as the molecule, how does the pKd [1] read?
**A.** 5.74

**Q.** Which results are given for `Fc1ccc(-c2nc[nH]c2-c2ccncc2)cc1` [SB-217360]?
**A.** pKd (JNK2): 7.07; pKd (JNK3): 7.96

**Q.** `Cc1ccc(NC(=O)Nc2ccc(Cl)cc2)cc1-c1ccc(C(=O)Nc2ccncc2)cc1` [GSK1398472] was tested. Which pKd (KIT) did it give?
**A.** 6.85

**Q.** With `Fc1ccc(-c2nc3n(c2-c2ccncc2)CCS3)cc1` [GI98581] as the molecule, how does the pKd (JNK2) read?
**A.** 6.57

**Q.** And the pKd (JNK3)?
**A.** 7.24

**Q.** Which results are given for `CCCCc1nn2ncccc2c1-c1ccnc(NC2CC2)n1` [GW684374]?
**A.** pKd (JNK2): 5.89; pKd (JNK3): 6.13

**Q.** With `Cn1cncc1C(=O)NC1CCN(c2ccnc(Nc3ccc(F)cc3)n2)C1` (stereo not shown) [GSK1379717] as the molecule, how does the pKd [1] read?
**A.** 5.82

**Q.** How did the pKd (KIT) turn out when `Cc1ccc(NC(=O)Nc2ccccc2F)cc1-c1ccc(C(=O)Nc2ccncc2)cc1` [GSK1398477] was run?
**A.** 6.35

**Q.** `COc1cccc(C2=C(Nc3cc(Cl)c(O)c(Cl)c3)C(=O)NC2=O)c1` [SB-390767] was tested. Which pKd [2] did it give?
**A.** 6.92

**Q.** With `Cc1cnc(N)c(/C=C/c2cncc(C(=O)NCCc3ccc(Cl)cc3Cl)c2)c1.Cl` [GSK190937] as the molecule, how does the pKd (KIT) read?
**A.** 6.82

**Q.** How did the pKd (KIT) turn out when `CS(=O)(=O)Cc1ccc(Nc2nccc(-c3c(-c4cccc(NC(=O)C5CCCCC5)c4)nn4ncccc34)n2)cc1` [GSK350559] was run?
**A.** 6.96

**Q.** What about the pKd (LOK) of the same molecule?
**A.** 6.44

**Q.** With `Cc1c(Cn2c(C)c(C)n3c(=O)cc(N4CCOCC4)nc23)cccc1C(F)(F)F` [GSK2328680] as the molecule, how does the pKd (LATS1) read?
**A.** < 5.00

**Q.** With `Cc1ccc(NC(=O)Nc2ccc(Cl)c(C(F)(F)F)c2)cc1-c1ccc(C(=O)Nc2ccncc2)cc1` [GSK1398470] as the molecule, how does the pKd (KIT) read?
**A.** 6.25

**Q.** With `Cc1ccc(NC(=O)Nc2ccccc2)cc1-c1ccc(C(=O)Nc2ccncc2)cc1` [GSK1398471] as the molecule, how does the pKd (KIT) read?
**A.** 6.85

**Q.** With `Fc1ccc(-c2nn3cccc(F)c3c2-c2ccncc2)cc1` [GW475620] as the molecule, how does the pKd (JNK2) read?
**A.** 6.64

**Q.** What about the pKd (JNK3) of the same molecule?
**A.** 7.24

**Q.** With `CC(=O)c1c(C)c2cnc(Nc3ccc(N4CCNCC4)cn3)nc2n(C2CCCC2)c1=O` as the molecule, how does the pKd (LIMK2) read?
**A.** < 5.00

**Q.** Which results are given for `Cc1ccc(NC(=O)c2ccc(Cl)cc2)cc1-c1ccc(C(=O)Nc2ccncc2)cc1` [GSK1398467]?
**A.** pKd (KIT): 6.77; pKd (LRRK2): < 5.00

**Q.** With `COc1ccc2cc(-c3nc(-c4ccccc4C(C)C)[nH]c3-c3ccncc3)ccc2c1` [SB-660566] as the molecule, how does the pKd [1] read?
**A.** < 5.00

**Q.** With `COc1cccc(NC(=O)Nc2ccc(C)c(-c3ccc(C(=O)Nc4ccncc4)cc3)c2)c1` [GSK1398474] as the molecule, how does the pKd (KIT) read?
**A.** 7.14

**Q.** How did the pKd (JNK2) turn out when `Nc1nccc(-c2c(-c3ccc(F)cc3)ncn2C2CCN(Cc3ccccc3)CC2)n1` [SB-219980] was run?
**A.** 7.37

**Q.** What about the pKd (JNK3) of the same molecule?
**A.** 7.51

**Q.** `CCn1c(-c2c(N)noc2C)nc2cnccc21` [SB-737856] was tested. Which pKd (LIMK2) did it give?
**A.** < 5.00

**Q.** With `CNC(=O)c1ccc(C)c(-n2c(C)cc(OCc3ccc(F)cc3F)c(Br)c2=O)c1` as the molecule, how does the pKd (JNK2) read?
**A.** < 5.00

**Q.** What about the pKd (JNK3) of the same molecule?
**A.** < 5.00
